# Screening data from PubChem BioAssay.
# DRD3 antagonist = blocks the human D3 dopamine receptor; P35462; D3R cells, DiscoveRx beta-arrestin luminescence, antagonist mode; hits give low values; max response, negative = inhibition, %; 360,000 compounds, 2.5% hits; AID 652054; in the data active = max response below about -50%; inconclusive = no clear call, values can overlap the other calls
# Target sequence (P35462 whole entry, looked up): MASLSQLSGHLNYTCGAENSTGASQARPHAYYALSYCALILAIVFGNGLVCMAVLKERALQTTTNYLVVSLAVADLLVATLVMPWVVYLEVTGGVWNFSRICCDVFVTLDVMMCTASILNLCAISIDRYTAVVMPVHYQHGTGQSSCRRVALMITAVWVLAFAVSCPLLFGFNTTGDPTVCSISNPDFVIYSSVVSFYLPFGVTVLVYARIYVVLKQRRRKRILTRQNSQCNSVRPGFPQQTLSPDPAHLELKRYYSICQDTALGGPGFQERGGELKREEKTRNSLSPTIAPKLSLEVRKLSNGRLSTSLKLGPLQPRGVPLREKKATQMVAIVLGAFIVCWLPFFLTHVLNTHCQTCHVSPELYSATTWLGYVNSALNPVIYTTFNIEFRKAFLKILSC
#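 Cells plated overnight at 1500 cells/well, then exposed to library compounds with dopamine controls for 90 minutes at 37 degrees C. DiscoveRx reagent added for 30–60 minutes at room temperature; luminescence read, quantitative HTS format.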
# ATXN viability = viability counter-screen for ATXN expression inhibitors. Potency, µM (highest dose often 56.7 µM), hits mostly cytotoxic. 400,000 compounds, 0.49% hits. S2 cells (HEK-293 line with an ATXN2-luciferase reporter) viability, CellTiter-Fluor protease fluorescence, 24 h; note: nearly all actives have a fitted effect of over 40% in size
# IL1B secr inh = blocks inflammasome-driven IL-1 beta release; THP-1 LPS/ATP IL-1B secretion, AlphaLISA, 16 h; hits give low values; activity change, % at 57.5 µM; 360,000 compounds, 4.7% hits; AID 743279; in the data active = activity change below about -50%; inconclusive = mostly about -30% to -49%
#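 Secreted IL-1B measured by AlphaLISA bead assay after 16 h compound exposure of THP-1 cells; compounds (final up to 57.5 uM) added 1 h before LPS (250 ng/mL) and ATP (1.25 mM) stimulation; lower signal means less secretion.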
# DRD3 agonist = agonists of human D3 dopamine receptor. max activation, %. D3R DiscoveRx beta-arrestin cells, luminescence, 90 min. 410,000 compounds, 0.58% hits. P35462; in the data active = max activation above about 30%
#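 Cells at 1500/well, incubated overnight, then treated with pinned compounds (dopamine as control) for 90 min at 37 degrees C. DiscoveRx reagent added for 30 - 60 minutes at room temperature; luminescence read.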
# Integrin act MD = activates integrin-mediated alleviation for muscular dystrophy. alpha7betagal myoblasts, beta-gal FDG fluorescence, 48 h. Potency, µM (highest dose often 38.3 µM), usual class: activators. 350,000 compounds, 0.064% hits; note: nearly all actives have a fitted effect of over 60% in size
#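 alpha7betagal+/- myoblasts (passage 13, 250/well) treated 48 h at 37C with compounds at 1:260 dilution of DMSO stock. Lysed, then beta-galactosidase activity read as FDG fluorescence (ex 480/em 540) after 30 min, with pre-read for autofluorescence.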
# ATXN2 expr inh = inhibitors of ATXN2 expression; 360,000 compounds, 0.72% hits; AID 1745845; HEK-293 ATXN2-luciferase reporter, luminescence, 24 h; Potency, µM (doses to about 57 µM), most hits filed as inhibitors; note: nearly all actives have a fitted effect of over 55% in size
#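 qHTS (up to 57 uM final) was run with 24 h compound exposure of reporter cells at 37 °C. Each well was multiplexed: SteadyGlo luminescence measured ATXN2-luciferase expression after a fluorogenic Gly-Phe-AFC viability readout (25 uM final).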
# Numbers stand for hits; i = inactive; ? = inconclusive; nt = no result shown; [ ] = dose if it differs, or a comment. Only some compounds are listed: those with a hit (about 7% of all), similar ones and a draw of the others. Unless noted, calls come from the whole dose curve; as a rule, active = well fitted curve in the direction sought with a large enough effect; inconclusive = small, poorly fitted or top-dose-only effect, or another doubt; inactive = no such curve, though single readings can be large; an effect the other way counts as inactive or inconclusive.
SMILES,DRD3 antagonist,ATXN viability,IL1B secr inh,DRD3 agonist,Integrin act MD,ATXN2 expr inh
O=C1c2ccccc2-[n+]2ccc3c([nH]c4ccccc43)c21,nt,nt,nt,nt,nt,2.73µM
CCc1ccc(N(CC)C(=O)c2ccc3c(Cl)c4c(nc3c2)CCC4)cc1,i,?,-51,i,i,?
CCCCN(CCCC)c1ccc(C(=O)c2ccccc2C(=O)O)c(O)c1,-81,i,i,i,i,i
CN(C)S(=O)(=O)c1ccc(C(=O)OCC2COC(C)(C)O2)cc1 (centres undefined),i,?,i,i,i,i
COc1cc(C(C)=O)ccc1OCc1cc(C(=O)N2CCSCC2)no1,i,?,i,i,i,i
CCOC(=O)C(=CNc1ccc(O)c(C(=O)OC)c1)C(=O)OCC,i,i,i,57,i,i
O=C(NCCCN1CCC(Cc2ccccc2)CC1)c1ccc(CS(=O)c2ccccc2Cl)o1 (centres undefined),-108,i,i,i,i,nt
COc1ccc(NC(=O)c2cc(-c3cc(Cl)ccc3C)n[nH]2)cc1OC,i,?,-52,i,nt,?
COc1ccc(/C=C2\SC(N3CCc4ccccc4C3)=NC2=O)cc1,i,i,?,i,i,i
CCOc1ccc2nc(N/C(N)=N/C(=S)Nc3ccc(C)c(C)c3)nc(C)c2c1,i,i,i,i,i,i
Cc1ccc(/C=C/C(=O)c2ccccc(=O)c2O)c(C)c1,i,?,-103.6,i,i,?
Cc1cc(-c2ccccc2)nc2[nH]n(-c3ccccc3)c(=O)c12,-68,nt,i,i,i,nt
COc1cc(/C=C2\SC(=S)N(Nc3ccccc3)C2=O)ccc1O,?,?,i,i,i,i
CN(C)S(=O)(=O)c1ccc(NC(=O)CSc2ncnc3ccccc23)cc1,i,?,-102,i,?,i
Cc1ccc(C)c(NC(=S)NCCSc2ccc(Cl)cc2)c1,i,i,?,i,i,i
CCSc1nnc(C)c2ccccc12,i,i,i,i,i,i
O=C(NCc1ccc(F)cc1)C1C2C=CC3(CN(Cc4cccnc4)C(=O)C13)O2 (centres undefined),i,i,i,31,i,i
O=C(CCC(=O)N1CCOc2ccccc21)NCc1ccccn1,i,i,i,i,i,i
CC1CC(=O)Nc2ccccc2S1(=O)=O (centres undefined),i,i,i,i,i,i
O=C(NCCCn1ccnc1)c1[nH]c(C(F)(F)F)nc1-c1ccccc1,i,i,i,i,nt,i
Cc1noc(-c2ccc(C(F)(F)F)cc2)c1NC(=O)Nc1ccc(Cl)cc1,i,?,-53,i,i,nt
CN1CCN(/C(=N\S(=O)(=O)c2ccc(F)cc2)c2ccccc2)CC1,i,i,i,i,i,i
CCOC(=O)C1(C)/C(=N/Nc2ccccc2OC)C(=O)C(=O)N1c1ccccc1 (centres undefined),i,i,i,i,i,i
NC(N)=N/N=C/c1ccccc1,?,?,-97,i,i,i
Nc1n[nH]c2ccccc12,i,i,i,i,i,i
SMILES,DRD3 antagonist,ATXN viability,IL1B secr inh,DRD3 agonist,Integrin act MD,ATXN2 expr inh
Cn1c(Oc2ccccc2NCc2cc(Br)ccc2O)cc(=O)n(C)c1=O,?,i,i,i,i,i
COc1ccc(C(=O)O/N=C(\N)Cc2ccc(Cl)cc2)cc1OC,i,?,-54,i,i,i
CN1CCc2c(sc3c2C(=O)NC(c2ccc4c(c2)OCO4)N3)C1 (centres undefined),-126,i,i,i,i,i
CC1=NOC(=O)/C1=C\c1ccc(-c2ccc(Br)cc2C(=O)O)o1,i,i,i,i,i,i
CC(=O)Nc1ccc(S(=O)(=O)NC2=NCN(c3ccc([N+](=O)[O-])cc3)CN2)cc1,i,i,i,i,i,i
Cc1ccc(S(=O)(=O)/N=C(/Nc2ccc([N+](=O)[O-])cc2[N+](=O)[O-])c2ccccc2)cc1,i,?,-67,i,i,i
Clc1ccc(/C(Cc2nc3ccccc3[nH]2)=N\Nc2ccccc2)cc1,i,i,-84,i,i,i[11.3 µM]
CC(C)Cc1ccc(CN2CCCC(NC(=O)CCN3CCCCC3=O)C2)cc1 (centres undefined),i,i,i,i,i,i
CCOc1ccc(N2C(=O)Cc3ccccc3C2=O)cc1,i,i,i,i,i,i
Cc1c(Cl)cccc1Nc1nn2c(=O)c3ccccc3nc2s1,nt,?,nt,i,nt,i
C=C1C(=O)[C@@]23[C@H](O)C[C@@H]4C(C)(C)CC[C@H](O)[C@]4(C)[C@@H]2C[C@H](O)[C@@H]1[C@H]3O,i,17.8µM,?,i,i,i
COC(=O)c1ccc(CNC(=O)c2ccc3c(c2)OCCO3)cc1,i,i,i,i,i,i
Cc1ccc(CN2C(=O)N/C(=C\c3cccn3-c3cccc(C(=O)O)c3)C2=O)cc1,i,i,i,i,i,i[11.3 µM]
COc1ccccc1CCNCc1ccc(OC)c(OCc2ccccc2)c1,?,?,-99,i,i,?
Cc1c(CNC2CCCCC2)c(C(=O)O)c(C)n1Cc1ccc(F)cc1,nt,i,nt,i,nt,i
CS(=O)(=O)N(Cc1ccccc1)c1ccccc1C(=O)N1CCN(c2ccccc2)CC1,i,i,i,i,i,i
Cc1ccc(C(c2cc(Cl)c3cccnc3c2O)N2CCN(C)CC2)cc1 (centres undefined),-118,i,i,i,i,?
O=C(O)CCC(=O)N1N=C(c2ccco2)CC1c1cccs1 (centres undefined),i,i,i,i,i,i
COc1ccc(NC(=O)C2(C)CCN2CCc2ccccc2)cc1OC (centres undefined),i,i,i,72,nt,i
Fc1ccccc1-c1nc(NCc2ccccc2)c2ccccc2n1,i,i,nt,i,i,i
Cc1cc(C(C)(C)C)c(O)c(C)c1CC1=NCCN1,-98,i,i,i,nt,i
O=[N+]([O-])c1ccc(N2CCN(c3ccccc3F)CC2)nc1,i,i,i,i,5.6µM,i
O=[N+]([O-])c1ccc(O)c(/C=N\N=C2c3ccccc3-c3ccccc32)c1,-78.2,?,i,i,i,22.4µM
Cn1c(/C(C#N)=C/c2ccc(-c3ccc(S(N)(=O)=O)cc3)o2)nc2ccccc21,i,i,i,i,i,i
CCn1c2ccccc2c2cc(N)ccc21,?,?,i,i,i,i
SMILES,DRD3 antagonist,ATXN viability,IL1B secr inh,DRD3 agonist,Integrin act MD,ATXN2 expr inh
Cc1nc(Cl)sc1C(=O)Nc1cccc(Cl)c1C,i,i,-96,i,i,i
Nc1nc(Nc2ccc(Cl)cc2)nc2ccccc12,i,i,-119,i,i,i
COc1cc(-c2nnc(-c3ccc(N4CCOCC4)cc3)o2)cc(OC)c1OC,i,i,?,38,i,i
CC(C)c1ccc(NC(=O)c2cc(S(=O)(=O)NCC3COc4ccccc4O3)ccc2F)cc1 (centres undefined),i,i,-69,i,i,?
CCCC(=O)Nc1ccc(N2CCOCC2)cc1,i,i,i,i,i,i
Cc1ccc(-n2cc(CN3CCN(c4ccccn4)CC3)c(-c3ccc(F)cc3)n2)cc1,-62.0,i,?,i,i,i
Cc1occc1-c1nnc(SCC(=O)N(C)c2ccccc2)n1C,i,i,i,i,i,i
